In PubChem BioAssay (EPA / NIEHS):
Records with an inconclusive call do not appear. The source made the active and inactive calls. How the source made its calls, unless noted: active means hit-call score of the fitted dose curve at least 0.9, where 1 is the maximum; inactive means score below 0.9.

Tests used:
DIO1 (gene 1733) = test: CCTE_GLTED_hDIO1: CCTE's human Deiodinase 1 (DIO1) Inhibition Assay, Great Lakes Toxicology and Ecology Division (GLTED) Lab (AID 2283987; active means hit-call score of the fitted dose curve at least 0.9, where 1 is the maximum;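 further: isolated human DIO1 enzyme in a cell-free setup rather than cells; enzyme activity read as free iodide liberated from substrate via Sandell-Kolthoff colorimetry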)
Outline: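 Cell-free human DIO1 enzyme incubated 3 h with test chemical; iodide freed from substrate then measured by Sandell-Kolthoff absorbance. Run in triplicate; loss of signal relative to DMSO taken as inhibition.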

[1] = CCTE_Harrill_HTTr_Viability_PRF_DMEM_6hr: (Pilot) CCTE's 6-hour Cell Viability Assessment for the High-Throughput Transcriptomics (HTTr) Platform, in MCF-7 cells cultured phenol red-free DMEM + 10% charcoal-stripped fetal bovine serum, Harrill Lab (AID 2283976)
Outline: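 Membrane integrity by high-content imaging of propidium iodide uptake, six hours after dosing with eight concentrations. Cells: MCF-7 grown in phenol red-free DMEM plus 10% charcoal-stripped serum; DMSO serves as baseline for bidirectional fits.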

[2] = CCTE_Harrill_HTTr_Viability_PRF_DMEM_12hr: (Pilot) CCTE's 12-hour Cell Viability Assessment for the High-Throughput Transcriptomics (HTTr) Platform, in MCF-7 cells cultured in phenol red-free DMEM + 10% charcoal-stripped fetal bovine serum, Harrill Lab (AID 2283977)
Outline: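 Membrane integrity was scored via propidium iodide dye exclusion imaging, fitted in both directions relative to DMSO. Compounds ran as eight-point dilutions for 12 hours on MCF-7 grown in phenol red-free DMEM plus 10% charcoal-stripped serum.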

[3] = CCTE_Harrill_HTTr_Viability_PRF_DMEM_24hr: (Pilot) CCTE's 24-hour Cell Viability Assessment for the High-Throughput Transcriptomics (HTTr) Platform, in MCF-7 cells cultured in phenol red-free DMEM + 10% charcoal-stripped fetal bovine serum, Harrill Lab (AID 2283980)
Outline: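 Propidium iodide exclusion imaged at 24 h after dosing scores viability; cells were MCF-7 grown in phenol red-free DMEM plus 10% charcoal-stripped serum, tested in eight concentrations, fitted in both directions against DMSO.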

[4] = CCTE_Harrill_HTTr_Apoptosis_DMEM_6hr: (Pilot) CCTE's 6-hour Apoptosis Assessment for the High-Throughput Transcriptomics (HTTr) Platform, in MCF-7 cells cultured in DMEM + 10% fetal bovine serum, Harrill Lab (AID 2283981)
Outline: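 MCF-7 cells grown in DMEM + 10% FBS were exposed for 6 hours to an eight-point dilution series. CellEvent Caspase 3/7 Green signal was imaged; activity fitted bidirectionally against DMSO.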

[5] = CCTE_Harrill_HTTr_Apoptosis_DMEM_12hr: (Pilot) CCTE's 12-hour Apoptosis Assessment for the High-Throughput Transcriptomics (HTTr) Platform, in MCF-7 cells cultured in DMEM + 10% fetal bovine serum, Harrill Lab (AID 2283982)
Outline: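 Caspase-3/7 activity was measured by high-content imaging (CellEvent Caspase 3/7 Green) after a 12-hour exposure of MCF-7 cells grown in DMEM with 10% FBS. Eight-point concentration series, fitted bidirectionally against vehicle.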

[6] = CCTE_Harrill_HTTr_Apoptosis_DMEM_24hr: (Pilot) CCTE's 24-hour Apoptosis Assessment for the High-Throughput Transcriptomics (HTTr) Platform, in MCF-7 cells cultured in DMEM + 10% fetal bovine serum, Harrill Lab (AID 2283983)
Outline: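 Caspase-3/7 activity read by high-content imaging (CellEvent Green reagent) 24 h after dosing. MCF-7 cells grown in DMEM with 10% FBS received an eight-point concentration series; fits were bidirectional versus DMSO.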

[7] = CCTE_Harrill_HTTr_Apoptosis_PRF_DMEM_6hr: (Pilot) CCTE's 6-hour Apoptosis Assessment for the High-Throughput Transcriptomics (HTTr) Platform, in MCF-7 cells cultured phenol red-free DMEM + 10% charcoal-stripped fetal bovine serum, Harrill Lab (AID 2283984)
Outline: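 Caspase-3/7 activity (CellEvent Green) read by high-content imaging 6 h after dosing, eight concentrations. Cells: MCF-7, phenol red-free DMEM with 10% charcoal-stripped serum. Curves fit both directions against DMSO.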

[8] = CCTE_Harrill_HTTr_Apoptosis_PRF_DMEM_24hr: (Pilot) CCTE's 24-hour Apoptosis Assessment for the High-Throughput Transcriptomics (HTTr) Platform, in MCF-7 cells cultured in phenol red-free DMEM + 10% charcoal-stripped fetal bovine serum, Harrill Lab (AID 2283986)
Outline: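 Eight concentrations tested for 24 h on MCF-7 grown in charcoal-stripped serum, phenol red-free DMEM. High content imaging of CellEvent Caspase 3/7 Green signal gives apoptosis read-out, fitted both ways relative to DMSO.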

[9] = TOX21_TR_RXR_BLA_Antagonist_Followup_viability: Viability Assessment in the Tox21 Thyroid Hormone Receptor beta Retinoid X Receptor alpha (RXRa) Antagonism Beta-lactamase (BLA) Follow-Up Assay (AID 2283979; active means hit-call score of the fitted dose curve at least 0.9, where 1 is the maximum)
Outline: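 RXRa-UAS-bla HEK293T cells seeded 2,500/well in phenol red-free DMEM with 2% charcoal-stripped FBS, attached 5 h, then exposed to compounds at 11 concentrations in triplicate for 16 h at 37C/5% CO2. Viability read by CellTiter-Glo ATP luminescence; bidirectional fit versus DMSO.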

Measured: AC50

CCCCCCCCCCCCCCOS(=O)(=O)O
active: DIO1 (gene 1733) 85.7 µM

S=c1[nH]c2ccccc2s1
active: DIO1 (gene 1733) 23.4 µM

Cc1cc(SC2=C(O)C[C@@](CCc3ccc(N)cc3)(C(C)C)OC2=O)c(C(C)(C)C)cc1CO
active: DIO1 (gene 1733) 66.3 µM

CC(C)OC(=O)C(C)(C)Oc1ccc(C(=O)c2ccc(Cl)cc2)cc1
inactive: [1] | [2] | [3] | [4] | [5] | [6] | [7] | [8]

Nc1nc(Cl)nc2c1ncn2[C@H]1C[C@H](O)[C@@H](CO)O1
inactive: [1] | [2] | [9] | [3] | [4] | [5] | [6] | [7] | [8]

CC(=O)O[C@]1(C(C)=O)CC[C@H]2[C@@H]3C=C(Cl)C4=CC(=O)[C@@H]5C[C@@H]5[C@]4(C)[C@H]3CC[C@@]21C
inactive: [1] | [2] | [3] | [4] | [5] | [6] | [7] | [8]

O=Cc1ccccc1C=O
active: DIO1 (gene 1733) 49.3 µM

COC(=O)[C@H]1[C@H]2C[C@@H]3c4[nH]c5cc(OC)ccc5c4CCN3C[C@H]2C[C@@H](OC(=O)c2cc(OC)c(OC)c(OC)c2)[C@@H]1OC
inactive: [1] | [2] | [4] | [5] | [7]
active: [6] 46.2 µM | [8] 58.3 µM

Cc1c(C)c2c(c(C)c1O)CCC(C)(COc1ccc(CC3SC(=O)NC3=O)cc1)O2 (stereo not given)
active: DIO1 (gene 1733) 85.9 µM
inactive: [1] | [2] | [3] | [4] | [5] | [6] | [7] | [8]

CCN(CC)CCOc1ccc(C(=C(Cl)c2ccccc2)c2ccccc2)cc1
active: [1] 70 µM | [2] 65.8 µM | [3] 50.3 µM | [4] 81.1 µM | [5] 83.4 µM | [6] 66.2 µM | [7] 79.6 µM | [8] 68.3 µM | DIO1 (gene 1733) 70.7 µM

Cc1ccc(-c2cc(C(F)(F)F)nn2-c2ccc(S(N)(=O)=O)cc2)cc1
active: DIO1 (gene 1733) 170 µM
